Source: PubChem BioAssay (Tox21)
The source made the active and inactive calls. Where a call stands in place of a potency, no number is given. Calls follow the shape of the full dose curve.

biological target: Gonadotropin-releasing hormone receptor (Homo sapiens) (UniProt P30968); test: Human gonadotropin-releasing hormone receptor (GnRHR) small molecule agonists, calcium flux assay in GnRHR-HEK293 cells (AID 1920063); conditions: calcium flux fluorescence, agonist mode; series mostly up to 57.6 µM; also: nearly all actives have a fitted effect of over 35% in size
Sequence (P30968 whole entry, looked up): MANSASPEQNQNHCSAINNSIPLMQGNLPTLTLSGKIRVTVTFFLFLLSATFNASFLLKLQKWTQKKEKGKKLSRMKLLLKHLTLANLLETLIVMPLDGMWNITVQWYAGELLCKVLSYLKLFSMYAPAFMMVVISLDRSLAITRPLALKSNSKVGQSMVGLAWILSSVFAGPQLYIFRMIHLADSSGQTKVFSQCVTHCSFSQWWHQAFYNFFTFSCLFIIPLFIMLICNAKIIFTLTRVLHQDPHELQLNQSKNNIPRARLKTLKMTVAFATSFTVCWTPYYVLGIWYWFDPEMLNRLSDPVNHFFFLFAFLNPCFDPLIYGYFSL
Text: National Center for Advancing Translational Sciences [NCATS]
Division of Preclinical Innovation [DPI]
U.S. Environmental Protection Agency [EPA]
National Institutes of Environmental Health Sciences [NIEHS]
National Toxicology Program [NTP]
U.S. Food and Drug Administration [FDA]
Gonadotropin-releasing hormone receptor (GnRHR) is a G-protein-coupled receptor (GPCR) and acts (through phospholipase C) to increase intracellular inositol trisphosphate and then release intracellular calcium stores. Cell-based GnRHR-Hek293 calcium influx assay is using HEK293 cells that have been genetically engineered to express the human GnRHR, which activity can be measured by calcium signaling. A compound/drug can activate (agonist) GnRHR that can be monitored by levels of intracellular calcium.
GnRHR-HEK293 cells developed by Codex Corp contain human GnRHR reporter gene, which was stably integrated into HEK 293 cells. The compound activation can be detected by fluorescence intensity via calcium flux assay. This cell line has been used to screen the Tox21 10K compound library to identify GnRHR agonists.
GnRHR-Hek293 cells were dispensed at 1500cells/4uL/well in 1536-well black wall/clear bottom plates using a multidrop dispenser. After the assay plates were incubated at a 37 C/5% CO2 incubator for 18 hours, 4 uL of Calcium Dye Solution was added to each well. The plates were incubated at 37 C for 1 hour. For agonist mode, 23 nL of compounds dissolved in DMSO, positive controls or DMSO only was transferred to the assay plate by a pin tool station. The fluorescence intensity in the plates was measured using FDSS 7000EX kinetic plate reader with a filter set of Ex/Em=480/540 for 3 min at 1 sec intervals. Each test compound was measured at 15 concentrations and in triplicates.

Row | SMILES | Potency | activity change
1 | CC1=CC(=O)NS(=O)(=O)O1 | inactive | 
2 | CCOc1ccccc1OCC | inactive | 
3 | C=CCCC=C | inactive | 
4 | COC(=O)CC(C(C)=O)C(=O)OC (stereo not given) | inactive | 
5 | CCCOC(=O)C(C)O (stereo not given) | inactive | 
6 | CCCCCCCCCCCCCCCCBr |  | 0.0207% [at 11.8 µM, hits give high values] (inactive)
7 | CC1(C)[C@@H]2CC[C@@]1(C)[C@H](O)C2 | inactive | 
8 | CC1(C)[C@@H]2CC[C@]3(C2)[C@@H]1C(=O)CCC3(C)C | inactive | 
9 | Cc1cccc(Nc2ccccc2C(=O)O)c1C | inactive | 
10 | CC(C)(C)c1ccc(S)cc1 | inactive | 
11 | O=C(Oc1ccccc1)c1ccc(O)cc1 | inactive | 
12 | O=C(O)Cc1cccc(-c2cc(CCCCCCc3ccc(O[C@H]4O[C@H](CO)[C@@H](O)[C@H](O)[C@@H]4O)c(-c4cccc(CC(=O)O)c4)c3)ccc2O[C@H]2O[C@H](CO)[C@@H](O)[C@H](O)[C@@H]2O)c1 |  | -0.17% [at 0.217 µM, hits give high values] (inactive)
13 | CC(C)(C)C(=O)OCOC(=O)C1N2C(=O)CC2S(=O)(=O)C1(C)C (stereo not given) | inactive | 
14 | CCOc1ccccc1C(N)=O | inactive | 
15 | O=C1c2cccc(O)c2C(=O)c2c(O)cccc21 | inactive | 
16 | C[N+]1([O-])CCOCC1 | inactive | 
17 | FC(F)(F)c1cccc(Cl)c1 | inactive | 
18 | COC(=O)C1=C(C)NC(C)=C(C(=O)OCC(C)C)C1c1ccccc1[N+](=O)[O-] (stereo not given) | inactive | 
19 | CCOC(OCC)OCC | inactive | 
20 | CC(O)CCCCn1c(=O)c2c(ncn2C)n(C)c1=O (stereo not given) | inactive | 

Row | SMILES | Potency | activity change
21 | CC12CCC(C1)C(C)(C)C2O (stereo not given) | inactive | 
22 | OCCN1CCN(CCCN2c3ccccc3C=Cc3ccccc32)CC1 | inactive | 
23 | CC(=O)/C=C/C1C(C)=CCCC1(C)C (stereo not given) | inactive | 
24 | CC(C)[C@@H]1CC[C@@H](C)CC1=O | inactive | 
25 | Cc1ncc(CSSCc2cnc(C)c(O)c2CO)c(CO)c1O | inactive | 
26 | CCCCCC(=O)CC | inactive | 
27 | O=P(O)(OCc1ccccc1)OCc1ccccc1 | inactive | 
28 | CNCCS(=O)(=O)O | inactive | 
29 | CN(C)CCCNCCCN(C)C | inactive | 
30 | Cc1ccc2c(c1)OCC(=O)CO2 | inactive | 
31 | Nc1cccc2c1CN(C1CCC(=O)NC1=O)C2=O (stereo not given) | inactive | 
32 | O=S(O)CO | inactive | 
33 | Nc1cc(C(Cl)=C(Cl)Cl)c(S(N)(=O)=O)cc1S(N)(=O)=O | inactive | 
34 | Cc1cccc(N(C)C)c1 | inactive | 
35 | CC(=O)c1ccccc1O | inactive | 
36 | [Cl][Nd]([Cl])[Cl] | inactive | 
37 | C=C[C@H]1CN2CC[C@H]1C[C@@H]2[C@@H](O)c1ccnc2ccc(OC)cc12 | inactive | 
38 | CCC(C)(C)C1CCCCC1OC(C)=O (stereo not given) | inactive | 
39 | CC(C)(O)Cc1ccccc1 | inactive | 
40 | O=C(O)c1ccc(OCCN2CCCCC2)cc1 | inactive | 
